Each structure is given as a SMILES string. Compounds without any hit were thinned out: in the full panel of roughly 79,000, 15% have a hit. A number with no mark means an inactive call. Activity calls are given as the source filed them. No stated cut-off is given here; in the data, active means growth inhibition above about 70%; inactive means the rest.

Assay [1] can be described thus: NCI Yeast Anticancer Drug Screen. Data for the rad50 strain (AID 155).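 Further: 0% = growth of vehicle-only cultures of the same strain.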 The settings on record: S. cerevisiae rad50 strain growth inhibition, hits give high values. The gist of the method: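 Genetically altered yeast (DNA repair pathway); compound treatment; growth inhibition vs vehicle ctrl.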
Assay [2] is described as follows: NCI Yeast Anticancer Drug Screen. Data for the mec2-1 strain (AID 157). The settings on record: S. cerevisiae mec2-1 strain, hits give high values. The gist of the method:
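Vehicle-treated cultures served as reference for growth inhibition of compound-exposed mec2-1 yeast.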

Assay [3] can be described thus: NCI Yeast Anticancer Drug Screen. Data for the sgs1 mgt1 strain (AID 161).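 Further: 0% = growth of cultures given vehicle only.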 The settings on record: S. cerevisiae sgs1 mgt1 strain, hits give high values. The gist of the method:
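Read-out: growth inhibition vs vehicle controls. Cells: mutant yeast strain deficient in DNA damage repair.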

Assay [4] is described as follows: NCI Yeast Anticancer Drug Screen. Data for the cln2 rad14 strain (AID 165).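 Further: 0% = growth equal to vehicle treated cultures.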 The settings on record: S. cerevisiae cln2 rad14 strain, hits give high values. The procedure, abridged:
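Each compound was tested on cln2 rad14 yeast. Inhibition of growth was calculated against vehicle-exposed controls.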

The nature of assay [5]: NCI Yeast Anticancer Drug Screen. Data for the bub3 strain (AID 167). The settings on record: S. cerevisiae bub3 mutant strain, hits give high values. The procedure, abridged:
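Yeast carrying a defined mutation is treated with each compound, and growth is compared with that of vehicle-exposed cells to give inhibition.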

The nature of assay [6]: NCI Yeast Anticancer Drug Screen. Data for the mlh1 rad18 strain (AID 175). The settings on record: S. cerevisiae mlh1 rad18 strain growth inhibition, hits give high values. The gist of the method: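 Vehicle-treated cultures served as the reference for growth inhibition in a yeast strain carrying DNA damage repair alterations exposed to each compound.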
Setting [7] is: at 5.0 µM (retest, dose inferred, filed as 0.5).
The mark [8] stands for this setting: at 50.0 µM (retest, dose inferred, filed as 5.0).

Take `Cc1ccc(S)c(S)c1`: the growth inhibition is 65% in assay [1] (setting [7]); 53% in assay [1] (setting [8]); 63.4% in assay [1] (at 50.0 µM); 52% in assay [2] (setting [7]); 34% in assay [2] (setting [8]); 35.9% in assay [2] (at 50.0 µM). Moreover, the growth inhibition in assay [3] (setting [7]) is 44%; in assay [3] (setting [8]), 28%; in assay [3] (at 50.0 µM) it was 39.3%; in assay [4] (setting [7]), 81% (active); in assay [4] (setting [8]) it was 93% (active); in assay [4] (at 50.0 µM) it was 77.7% (active). Besides, the growth inhibition in assay [5] (setting [7]) was 92% (active); in assay [5] (setting [8]), 93% (active); in assay [5] (at 50.0 µM), 64.6%; in assay [6] (setting [7]) it was 95% (active); in assay [6] (setting [8]), 93% (active); in assay [6] (at 50.0 µM), 41.5%.

Take `CCCCCCCCCCCCn1cnc2ncnc(Cl)c21`: the growth inhibition in assay [1] (setting [7]) was 6%; in assay [1] (setting [8]), 48%; in assay [1] (at 50.0 µM) it was 98.2% (active); in assay [2] (setting [7]) it was 7%; in assay [2] (setting [8]), 54%; in assay [2] (at 50.0 µM) it was 99% (active). The growth inhibition in assay [3] (setting [7]) was 11%; in assay [3] (setting [8]), 68%; in assay [3] (at 50.0 µM), 98.7% (active); in assay [4] (setting [7]), 2%; in assay [4] (setting [8]), 28%; in assay [4] (at 50.0 µM), 98.4% (active). The growth inhibition in assay [5] (setting [7]) was -4%; in assay [5] (setting [8]), 41%; in assay [5] (at 50.0 µM) it was 98.8% (active); in assay [6] (setting [7]), 6%; in assay [6] (setting [8]) it was 63%; in assay [6] (at 50.0 µM), 98.6% (active).

Take `CCSSC12CCCN1C(=O)C(C)N(C)C2=O` (configuration not stated): the growth inhibition is 1% in assay [1] (setting [7]); 79% (active) in assay [1] (setting [8]); 77.6% (active) in assay [1] (at 50.0 µM); 9% in assay [2] (setting [7]); 81% (active) in assay [2] (setting [8]); 16.4% in assay [2] (at 50.0 µM). The growth inhibition is 7% in assay [3] (setting [7]); 49% in assay [3] (setting [8]); 11.6% in assay [3] (at 50.0 µM); 11% in assay [4] (setting [7]); 58% in assay [4] (setting [8]); -61.4% in assay [4] (at 50.0 µM). The growth inhibition in assay [5] (setting [7]) was 0%; in assay [5] (setting [8]), 53%; in assay [5] (at 50.0 µM) it was 19.8%; in assay [6] (setting [7]), 1%; in assay [6] (setting [8]), 84% (active); in assay [6] (at 50.0 µM) it was 4.5%.

Consider `Cc1occc1C(=S)Nc1ccc(Cl)c(COC(C)(C)C)c1`, for which the growth inhibition in assay [1] (setting [7]) is 26%; in assay [1] (setting [8]), 74% (active); in assay [1] (at 50.0 µM) it was 78.9% (active); in assay [2] (setting [7]) it was 6%; in assay [2] (setting [8]) it was 74% (active); in assay [2] (at 50.0 µM), 84.3% (active). For the same compound, the growth inhibition in assay [3] (setting [7]) was 17%; in assay [3] (setting [8]), 84% (active); in assay [3] (at 50.0 µM), 85.7% (active); in assay [4] (setting [7]) it was 22%; in assay [4] (setting [8]), 86% (active); in assay [4] (at 50.0 µM), 84.8% (active). Besides, the growth inhibition in assay [5] (setting [7]) is 26%; in assay [5] (setting [8]), 90% (active); in assay [5] (at 50.0 µM) it was 86.2% (active); in assay [6] (setting [7]) it was 19%; in assay [6] (setting [8]), 85% (active); in assay [6] (at 50.0 µM), 78.5% (active).

As to `O=C(N/C(=C\c1ccc(/C=C(\NC(=O)c2ccccc2)c2nc3ccccc3s2)cc1)c1nc2ccccc2s1)c1ccccc1`, the growth inhibition in assay [1] (setting [7]) was 57%; in assay [1] (setting [8]), 57%; in assay [1] (at 50.0 µM), 85.1% (active); in assay [2] (setting [7]) it was 32%; in assay [2] (setting [8]) it was 32%; in assay [2] (at 50.0 µM), 87.5% (active). Further, the growth inhibition in assay [3] (setting [7]) is 42%; in assay [3] (setting [8]), 42%; in assay [3] (at 50.0 µM), 85.6% (active); in assay [4] (setting [7]) it was 38%; in assay [4] (setting [8]) it was 38%; in assay [4] (at 50.0 µM), 84.7% (active). Further, the growth inhibition in assay [5] (setting [7]) is 60%; in assay [5] (setting [8]), 60%; in assay [5] (at 50.0 µM), 85.5% (active); in assay [6] (setting [7]), 28%; in assay [6] (setting [8]) it was 28%; in assay [6] (at 50.0 µM) it was 83.8% (active).

`CC12C(=O)OC(=O)C1C1c3ccccc3C2c2ccccc21` (configuration not stated): the growth inhibition was 71% (active) in assay [1] (setting [7]); 99% (active) in assay [1] (setting [8]); 89.7% (active) in assay [1] (at 50.0 µM); 82% (active) in assay [2] (setting [7]); 99% (active) in assay [2] (setting [8]); 89.5% (active) in assay [2] (at 50.0 µM). Also, the growth inhibition in assay [3] (setting [7]) is 26%; in assay [3] (setting [8]) it was 90% (active); in assay [3] (at 50.0 µM) it was 89.3% (active); in assay [4] (setting [7]), 51%; in assay [4] (setting [8]) it was 95% (active); in assay [4] (at 50.0 µM), 86.8% (active). Moreover, the growth inhibition in assay [5] (setting [7]) was 54%; in assay [5] (setting [8]), 90% (active); in assay [5] (at 50.0 µM) it was 89.5% (active); in assay [6] (setting [7]) it was 76% (active); in assay [6] (setting [8]) it was 99% (active); in assay [6] (at 50.0 µM) it was 88% (active).

With `CC(C)C1=C(O)C2=C(C(=O)C1=O)C1(C)CCCC(C)(C)C1C(O)C2OC=O` (configuration not stated), the growth inhibition in assay [1] (setting [7]) was 91% (active); in assay [1] (setting [8]), 95% (active); in assay [1] (at 50.0 µM) it was 92.2% (active); in assay [2] (setting [7]) it was 100% (active); in assay [2] (setting [8]), 100% (active); in assay [2] (at 50.0 µM) it was 93.7% (active). Also, the growth inhibition in assay [3] (setting [7]) was 99% (active); in assay [3] (setting [8]) it was 100% (active); in assay [3] (at 50.0 µM) it was 93.5% (active); in assay [4] (setting [7]) it was 81% (active); in assay [4] (setting [8]) it was 99% (active); in assay [4] (at 50.0 µM) it was 92% (active). Also, the growth inhibition in assay [5] (setting [7]) was 100% (active); in assay [5] (setting [8]) it was 100% (active); in assay [5] (at 50.0 µM) it was 92.5% (active); in assay [6] (setting [7]) it was 98% (active); in assay [6] (setting [8]) it was 99% (active); in assay [6] (at 50.0 µM), 87.5% (active).

On to `Cc1c(C)c(C)c(C(=O)c2ccccc2C(=O)NCCSC(C)(C)C)c(C)c1C`, for which the growth inhibition in assay [1] (setting [7]) was 42%; in assay [1] (setting [8]), 49%; in assay [1] (at 50.0 µM), 82.6% (active); in assay [2] (setting [7]), 45%; in assay [2] (setting [8]), 60%; in assay [2] (at 50.0 µM) it was 67.6%. Moreover, the growth inhibition is -15% in assay [3] (setting [7]); -31% in assay [3] (setting [8]); 83.3% (active) in assay [3] (at 50.0 µM); 53% in assay [4] (setting [7]); 41% in assay [4] (setting [8]); 76.6% (active) in assay [4] (at 50.0 µM). For the same compound, the growth inhibition in assay [5] (setting [7]) is 44%; in assay [5] (setting [8]), 33%; in assay [5] (at 50.0 µM), 82.4% (active); in assay [6] (setting [7]), 47%; in assay [6] (setting [8]) it was 55%; in assay [6] (at 50.0 µM), 84.3% (active).

Take `Cc1ccc(S(=O)(=O)OC2C(C)OCOC(C)C2OS(=O)(=O)c2ccc(C)cc2)cc1` (configuration not stated): the growth inhibition in assay [1] (setting [7]) is 1%; in assay [1] (setting [8]), 0%; in assay [1] (at 50.0 µM) it was 24.6%; in assay [2] (setting [7]) it was -2%; in assay [2] (setting [8]) it was -1%; in assay [2] (at 50.0 µM) it was 11.9%. Also, the growth inhibition was -2% in assay [3] (setting [7]); -17% in assay [3] (setting [8]); 5.9% in assay [3] (at 50.0 µM); 0% in assay [4] (setting [7]); -12% in assay [4] (setting [8]); 16.6% in assay [4] (at 50.0 µM). Moreover, the growth inhibition is 2% in assay [5] (setting [7]); 15% in assay [5] (setting [8]); 93% (active) in assay [5] (at 50.0 µM); 1% in assay [6] (setting [7]); 1% in assay [6] (setting [8]); -3.85% in assay [6] (at 50.0 µM).
